Rows were chosen to be rich in hits. Some 2.3% of all compounds tested hit in one or more screens of this group.
MEKK2mut PB1 HTS: signal of MEK5 binding to mutant human MEKK2 PB1 domain. 0.35% of 290,000 active. percent response, % at 10 µM. bead flow cytometry, Alexa488-MEK5 binding to MEKK2 mutant; in the data active = percent response above about 24%, passing the limit was not always enough
MEKK3 PB1 HTS: raises or lowers MEK5 binding to the human MEKK3 PB1 domain; 1.4% of 290,000 active; bead-based flow cytometry, Alexa488-MEK5 binding to MEKK3; actives lie on both sides; 0 = blocked by unlabeled MEK5, 100 = vehicle; Q99759; binding response (% of control), % at 10 µM; AID 1529;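 active = binding response more than 3 SD above or below the average of its plate-row segment, actives on both sides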;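 note: Alexa488 bead fluorescence after subtracting the streptavidin-only scavenger bead signal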
MEKK2wt PB1 HTS: raises or lowers MEK5 binding to wildtype human MEKK2 PB1 domain; Q9Y2U5; 1.1% of 290,000 active; AID 1531; bead flow cytometry, Alexa488-MEK5 binding to MEKK2 WT; actives lie on both sides; binding response (% of control), % at 10 µM; in the data active = binding response below about 67% or above about 130%
UBC13 inh: blocks human UBC13 polyubiquitin chain formation. P61088. TR-FRET. inhibition, % at 20 µM. 0.47% of 330,000 active. AID 485273; in the data active = inhibition above about 45%, passing the limit was not always enough
Target sequence (P61088 whole entry, looked up): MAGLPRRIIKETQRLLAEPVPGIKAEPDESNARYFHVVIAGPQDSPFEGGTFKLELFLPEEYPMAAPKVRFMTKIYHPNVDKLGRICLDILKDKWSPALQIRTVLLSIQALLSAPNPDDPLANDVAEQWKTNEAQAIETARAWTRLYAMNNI
MEKK2wt confirm: raises or lowers MEK5 binding to wildtype human MEKK2, retest. 2.4% of 5,900 active. shares compounds with MEKK3 PB1 HTS. bead flow cytometry, Alexa488-MEK5 binding to MEKK2 WT; actives lie on both sides. AID 1892. binding response (% of control), % at 10 µM; in the data active = binding response below about 16% or above about 210%; inactive = in between
MEKK2mut confirm: signal of MEK5 binding to mutant human MEKK2, retest. shares compounds with MEKK3 PB1 HTS. bead flow cytometry, Alexa488-MEK5 binding to MEKK2 mutant. percent response, % at 10 µM. 2% of 5,900 active; in the data active = percent response mostly above about 71%, no sharp cut-off; inactive = mostly below about 38%;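 note: higher means compound restores mutant binding toward wildtype level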
MEKK3 confirm: MEKK3-MEK5 PB1 inhibition, single concentration confirmation; bead flow cytometry, Alexa488-MEK5 binding to MEKK3; active compounds read low; 1.8% of 5,900 active; shares compounds with MEKK3 PB1 HTS; binding response (% of control), % at 10 µM; AID 1894;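 active = binding response below 72% of control, or above a set upper limit, though filed actives all read lower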;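 note: 100% = DMSO only wells and 0% = binding blocked by excess unlabeled MEK5; lower values mean stronger disruption of MEK5 binding to MEKK3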
* marks the source's active call; other numbers are inactive results; x = no result given; [ ] = another dose, or the depositor's remark.

SMILES | MEKK2mut PB1 HTS | MEKK3 PB1 HTS | MEKK2wt PB1 HTS | UBC13 inh | MEKK2wt confirm | MEKK2mut confirm | MEKK3 confirm
COc1cc(OC)cc(C(=O)OCC(=O)NC2CCCCCC2)c1 | x | x | x | 7 | x | x | x
CN1CCN(CCCNC(=O)c2ccc(/C=C3\Sc4ccccc4N(Cc4ccc(F)cc4)C3=O)cc2)CC1 | 41 | 105 | 163* | x | 203 | 66 | 105
Cc1ccc2nc(SC(C(=O)Nc3ccc(F)cc3)c3ccccc3)[nH]c2c1 (centres undefined) | 1 | 153* | 123 | -1 | 88 | 5 | 103
CC(=O)N1CCN(CC(=O)Nc2cc([N+](=O)[O-])ccc2Cl)CC1 | 9 | 105 | 106 | -11 | x | x | x
CC1CC1C(=O)OCC(=O)Nc1ccc(N=Nc2ccccc2)cc1 (centres undefined) | 5 | 136* | 107 | 3 | 99 | -3 | 95
COc1ccc(C)cc1NC(=O)CNC(=O)[C@@H]1Cc2ccccc2CN1 | -1 | 92 | 93 | -4 | x | x | x
CN(CCc1ccccn1)C(=O)CCC1CCCN(C(=O)c2ccsc2)C1 (centres undefined) | 7 | 107 | 112 | 7 | x | x | x
CCOC(=O)Cc1csc(N/N=C/c2ccccc2)n1 | 3 | 154* | 110 | 3 | 107 | -1 | 102
CCOc1cc(/C=C(\C#N)C(N)=O)ccc1OCc1c(C)no[n+]1[O-] | -4 | 102 | 99 | 3 | x | x | x
COc1ccc(C[C@H]2CN3C(=NC[C@@H]3Cc3ccc(O)cc3)N2C[C@H](C)NC(=O)CCC2CCCCC2)cc1 | 17 | 115 | 141* | 41 | 131 | 12 | 89
CCCN1CCC(=O)N(CCSc2ccc(NC(C)=O)cc2)CC1 | 1 | 71*[inhibitor] | 108 | 3 | 98 | -4 | 97
Cc1ccc(C(=O)NCCc2ccccc2)cc1S(=O)(=O)N1CCOCC1 | x | x | x | 5 | x | x | x
Cc1cccc(C)c1OCC(O)CN1CCC(CN2C(=O)c3cccc4cccc(c34)C2=O)CC1 (centres undefined) | 20 | 97 | 150* | 29 | 134 | 48 | 104
COc1ccc2c(/C=C/c3cc[n+](C)cc3)c[nH]c2c1 | 48* | 104 | 168* | -151 | 101 | -1 | 93
Cn1cc(CNCc2cn(C)nc2-c2ccc(C3CCCCC3)cc2)cn1 | 74* | 117 | 205* | 5 | 104 | -5 | 99
COc1ccc(-n2c(=S)[nH]c3cc(C(=O)Nc4ccc(OC)c(OC)c4)ccc3c2=O)cc1 | -1 | 140* | 103 | x | 94 | -4 | 100
CN1CCc2c(sc3nc(SCC(N)=O)n(-c4ccccc4)c(=O)c23)C1 | 79* | 99 | 105 | -11 | 94 | -6 | 99
CCn1c(N2CCN(S(=O)(=O)c3ccccc3C(F)(F)F)CC2)nc2ccccc21 | -14 | 2.0*[inhibitor] | 2.0*[inhibitor] | 15 | 103 | 2 | 101
CCn1c(SCC(=O)NCc2ccco2)nc2ccccc2c1=O | -8 | 102 | 87 | 8 | x | x | x
O=C(CNCc1cccc(Cl)c1)N1CCc2ccccc2C1 | 3 | 102 | 102 | -5 | x | x | x
CCOc1ccc2nc(C)cc(C(=O)O)c2c1 | -23 | 0.0*[inhibitor] | -7.0*[inhibitor] | 4 | 120 | 12 | 100
O=C(O)C1CCCCC1C(=O)Nc1ccc(Cl)cc1Cl (centres undefined) | 4 | 107 | 103 | 9 | x | x | x
O=C(O)CNC(=S)N(Cc1ccccc1Cl)C1CCCCC1 | -14 | 48*[inhibitor] | 63 | -6 | 87 | -11 | 85
CC12CCC(C(=O)NNc3ccccc3)(OC1=O)C2(C)C (centres undefined) | 1 | 101 | 101 | 6 | x | x | x
S=C(NCCSCc1ccc(Cl)cc1)Nc1ccccc1 | x | x | x | 4 | x | x | x
SMILES | MEKK2mut PB1 HTS | MEKK3 PB1 HTS | MEKK2wt PB1 HTS | UBC13 inh | MEKK2wt confirm | MEKK2mut confirm | MEKK3 confirm
O=C(CCC1CCCCC1)NCCN1C2=NC[C@@H](Cc3ccccc3)N2C[C@H]1Cc1ccc(O)cc1 | 33 | 113 | 149* | 15 | 109 | 2 | 100
CCOC(=O)c1sc(=S)n(CC)c1NC(=O)c1ccccc1 | -2 | 104 | 100 | -9 | x | x | x
CC(Oc1ccc(Cl)cc1)C(=O)Nc1ccccc1C(=O)N1CCOCC1 (centres undefined) | -1 | 96 | 98 | 13 | x | x | x
CCc1nc2c(oc3ccccc32)c(=O)[nH]1 | -5 | 90 | 92 | -1 | x | x | x
OC1(c2ccc3ccccc3c2)CCN(Cc2ccccc2)C1 (centres undefined) | 28* | 112 | 130 | 7 | 110 | 6 | 103
O=C(Nc1ccc(F)cc1)Nc1ccc(N2CCCC2)c(S(=O)(=O)Nc2ccccc2Cl)c1 | 50 | 106 | 49 | -2 | x | x | x
Cc1ccc(CN(C)C(=O)CCc2c[nH]c3ccccc23)o1 | 1 | 104 | 97 | 7 | x | x | x
Cc1csc(Sc2nc3c(c(=O)[nH]c(=O)n3C)n2CCCc2ccccc2)n1 | -21 | 2.0*[inhibitor] | 1.0*[inhibitor] | 8 | 91 | -10 | 93
CC(C)c1ccc(OCCCCCN2CCOCC2)cc1 | 11 | 104 | 110 | 7 | x | x | x
CCOC(=O)C1CCN(C(=O)COC(=O)c2c(C)c(CC)nc3ccccc23)CC1 | x | x | x | 13 | x | x | x
CCOCC(=O)Nc1ccc(C)c(Cl)c1 | -6 | 77*[inhibitor] | 85 | 0 | 104 | 7 | 103
Oc1cccc(NC(=S)Nc2ccc(SC(F)F)cc2)c1 | 1 | 106 | 110 | 7 | x | x | x
Cc1[nH]c2ccccc2c1C(=O)C(=O)NCCC1=CCCCC1 | 0 | 135* | 104 | -11 | 98 | 6 | 102
CN1CCN(C2=Nc3cc(F)ccc3Cc3ccccc32)CC1 | 3 | 102 | 109 | -10 | x | x | x
Cc1c(C(=O)N2CCCCC2)c(S(=O)(=O)NCc2ccc(Cl)cc2)c(C)n1C | 3 | 103 | 101 | 2 | x | x | x
COc1ccccc1/C=C/C=N/n1c(-c2cc(C)[nH]n2)n[nH]c1=S | 1 | 91 | 91 | -15 | x | x | x
Nc1ccc(Nc2ccccc2N)cc1 | -3 | 60*[inhibitor] | 69 | -32 | 78 | 7 | 60*
CC(C)(C)c1cc(C(=O)N/N=C/c2ccncc2)n[nH]1 | 2 | 100 | 101 | -7 | x | x | x
CC1CCN(S(=O)(=O)N2CCC(C(=O)NCCC3=CCCCC3)CC2)CC1 | -23 | 70*[inhibitor] | 70 | 10 | 101 | 2 | 107
CCCC(C(=O)NC1CCCC1)N(C(=O)c1snc(C(N)=O)c1N)c1ccc(OCC)cc1 (centres undefined) | -3 | 100 | 97 | -2 | x | x | x
O=C(Nc1ccc(Cl)cc1)C1C2CCCCC21 (centres undefined) | -2 | 102 | 106 | -4 | x | x | x
Cc1cc2nncn2c2ccccc12 | -6 | 78*[inhibitor] | 84 | -3 | 104 | 3 | 102
c1ccc(-n2nnnc2Oc2cccc3cccnc23)cc1 | -25 | 0.0*[inhibitor] | -8.0*[inhibitor] | -4 | 97 | -5 | 103

Compound activity: PubChem, several laboratories
